From PubChem
ADAM17 inh – inhibits human ADAM17 | AID 720648 | inhibition, % at 6.95 µM | 370,000 tested, 0.83% active | recombinant ADAM17, EDANS/DABCYL FRET peptide cleavage | P78536;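 active = inhibition above the mean of compounds lying between control limits plus 3 SD, set per campaign, cut at about 8.5% in these data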
Target sequence (P78536 215-824 limits assumed): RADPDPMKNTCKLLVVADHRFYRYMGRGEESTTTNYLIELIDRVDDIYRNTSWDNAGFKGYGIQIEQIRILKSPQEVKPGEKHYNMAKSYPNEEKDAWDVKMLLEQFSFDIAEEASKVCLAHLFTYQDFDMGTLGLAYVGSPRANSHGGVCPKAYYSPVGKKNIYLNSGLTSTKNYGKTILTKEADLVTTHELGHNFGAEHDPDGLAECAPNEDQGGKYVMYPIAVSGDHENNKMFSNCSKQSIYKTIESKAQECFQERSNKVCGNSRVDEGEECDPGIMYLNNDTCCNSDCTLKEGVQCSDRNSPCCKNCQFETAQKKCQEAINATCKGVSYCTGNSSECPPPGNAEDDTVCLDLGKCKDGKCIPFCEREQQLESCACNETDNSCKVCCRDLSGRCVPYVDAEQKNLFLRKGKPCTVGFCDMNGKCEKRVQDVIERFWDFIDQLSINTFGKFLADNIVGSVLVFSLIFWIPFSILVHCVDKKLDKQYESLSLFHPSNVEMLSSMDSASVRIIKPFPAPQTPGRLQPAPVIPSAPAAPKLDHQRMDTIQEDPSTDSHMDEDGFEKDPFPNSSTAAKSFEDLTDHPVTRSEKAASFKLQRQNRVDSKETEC
KLK7 zymogen act – activators of human kallikrein-7 zymogen; 370,000 tested, 0.9% active; purified proKLK7, EDANS-DABCYL substrate fluorescence; 100% is mature enzyme control, 0% vehicle; AID 652039; P49862; activation, % at 7 µM;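 active = activation above the mean of all tested compounds plus 3 SD, computed per campaign excluding outliers beyond control limits, cut at about 13% in these data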
ADAM10 inh – inhibits human ADAM10. O14672. recombinant ADAM10, EDANS/DABCYL FRET peptide cleavage, 3 h. inhibition, % at 7 µM. 370,000 tested, 0.62% active. AID 720582;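 active = inhibition above a per-campaign cutoff equal to the mean of compounds falling between control-based bounds plus 3 SD, cut at about 20% in these data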
V-ATPase pH – alters yeast V-ATPase proton transport | S. cerevisiae, pHLuorin cytosolic pH fluorescence | response, % at 10 µM | 350,000 tested, 0.37% active | AID 504577; in the data active = response mostly above about 7.3%, no sharp cut-off; inactive = mostly below about 5.4%; note: actives read high
ADAM10 confirm – human ADAM10 inhibition, confirmation; shares compounds with ADAM10 inh; ADAM10 QFRET peptide cleavage, EDANS fluorescence; inhibition, % at 6.95 µM; 2,100 tested, 1% active;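 active = inhibition above about 20% chosen separately for each screening run, limit read from the data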
ADAM17 counter – counter-screen for ADAM10 exosite inhibitors: inhibitors of human ADAM17; shares compounds with ADAM10 inh; ADAM17 QFRET peptide cleavage, EDANS fluorescence; inhibition, % at 6.95 µM; 2,100 tested, 0.5% active; AID 743214;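 active = mean triplicate inhibition above the solvent-only control wells' mean plus 3 SD, cut at about 12% in these data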
A number is an active result. Most compounds without a hit are left out; they make up all but 2.3% or so of the library.

What do the screens show for `Cc1ccccc1/C=N\NC(=O)c1ccc(Cn2cccn2)o1`?
ADAM17 inh: inactive; KLK7 zymogen act: inactive; ADAM10 inh: inactive; V-ATPase pH: inactive

How did Oc1ccc(C[C@H]2CNC(=S)N2CC2CCCN2C[C@H](Cc2ccccc2)N2C[C@H](Cc3ccc(O)cc3)N(CC3CCCCC3)C2=S)cc1 (stereo not given in full) do in these assays?
ADAM17 inh: inactive; KLK7 zymogen act: inactive; ADAM10 inh: 25.4; ADAM10 confirm: inactive; ADAM17 counter: inactive

How did O=C(Nc1ccc(S(=O)(=O)N2CCCC2)cc1)c1c(F)cccc1F do in these assays?
ADAM17 inh: inactive; KLK7 zymogen act: inactive; ADAM10 inh: inactive; V-ATPase pH: inactive

How did Cc1ccc2c(c1)NC(=O)[C@@]1(C)[C@@H](c3ccccc3)[C@H]3COc4ccccc4[C@@H]3N1C2=O do in these assays?
ADAM17 inh: inactive; KLK7 zymogen act: inactive; ADAM10 inh: 26.7; V-ATPase pH: inactive; ADAM10 confirm: inactive; ADAM17 counter: inactive

Results for CC(C)=CC([C@]12C[C@H](CO)N[C@@H]1Nc1ccccc12)S(=O)(=O)c1ccccc1 (stereo not given in full) ?
ADAM17 inh: inactive; ADAM10 inh: inactive

What do the screens show for `S=C1NC(c2ccccc2)=CC(c2ccccc2)N1` (stereo not given)?
ADAM17 inh: inactive; KLK7 zymogen act: inactive; ADAM10 inh: inactive; V-ATPase pH: inactive

What do the screens show for `COc1ccc(C2Nc3ccccc3C(=O)N2Cc2ccccc2)cc1OC` (stereo not given)?
ADAM17 inh: inactive; KLK7 zymogen act: inactive; ADAM10 inh: inactive; V-ATPase pH: inactive

How did O=C(Cc1cccc(C(F)(F)F)c1)Nc1cccc(S(=O)(=O)N2CCCC2)c1 do in these assays?
ADAM17 inh: inactive; KLK7 zymogen act: inactive; ADAM10 inh: 20.4; V-ATPase pH: inactive; ADAM10 confirm: inactive; ADAM17 counter: inactive

Results for O=C(CN1CCN(S(=O)(=O)c2ccc(Br)cc2)CC1)Nc1ccc2c(c1)OCO2 ?
ADAM17 inh: inactive; KLK7 zymogen act: inactive; ADAM10 inh: 20.9; V-ATPase pH: inactive; ADAM10 confirm: inactive; ADAM17 counter: inactive

How did COC(=O)C1=C(C)N(C)C(=NCc2ccc(C(F)(F)F)cc2)NC1c1cccc(Cl)c1 (stereo not given) do in these assays?
ADAM17 inh: inactive; KLK7 zymogen act: inactive; ADAM10 inh: inactive

How did CCCOC(=O)c1ccc(Oc2c(-c3ccc(O)cc3O)n[nH]c2C)cc1 do in these assays?
ADAM17 inh: inactive; KLK7 zymogen act: inactive; ADAM10 inh: 22.0; V-ATPase pH: inactive; ADAM10 confirm: inactive; ADAM17 counter: inactive

What do the screens show for `Oc1ccc(C[C@H]2CN([C@@H](Cc3ccccc3)CN3CCC[C@@H]3CN3C(=S)NC[C@@H]3Cc3ccccc3)C(=S)N2CC2CCCCC2)cc1`?
ADAM17 inh: inactive; KLK7 zymogen act: inactive; ADAM10 inh: inactive

Results for COc1ccc(C(=O)NCC2CCCO2)cc1S(=O)(=O)N1CCCc2ccccc21 (stereo not given) ?
ADAM17 inh: inactive; KLK7 zymogen act: inactive; ADAM10 inh: inactive; V-ATPase pH: inactive

How did O=C1CN(C(=O)C2CCCCC2)C=CN1CCc1ccccc1Br do in these assays?
ADAM17 inh: inactive; ADAM10 inh: inactive

How did COc1ccccc1Nc1ccc(NC(=O)c2cccc([N+](=O)[O-])c2C)cc1 do in these assays?
ADAM17 inh: inactive; KLK7 zymogen act: inactive; ADAM10 inh: 34.8; V-ATPase pH: inactive; ADAM10 confirm: inactive; ADAM17 counter: inactive

Results for CN[C@H]1C[C@H]2c3[nH]c4c(-c5cccc(C)c5)cccc4c3CCN2C[C@H]1[C@H](C)O ?
ADAM17 inh: inactive; KLK7 zymogen act: inactive; ADAM10 inh: inactive

How did Cc1n[nH]c(C)c1N=Nc1ccc(Br)cc1 do in these assays?
ADAM17 inh: inactive; KLK7 zymogen act: inactive; ADAM10 inh: 20.9; V-ATPase pH: inactive; ADAM10 confirm: inactive; ADAM17 counter: inactive

Results for CCCCC[C@@H](C)N1C[C@@H](COCc2ccccc2)Oc2cc(N3CC[C@@H](O)C3)ccc2S1(=O)=O ?
ADAM17 inh: inactive; KLK7 zymogen act: inactive; ADAM10 inh: 20.5; ADAM10 confirm: inactive; ADAM17 counter: inactive

How did CCOC(=O)c1c(C)[nH]c(C)c1S(=O)(=O)NCCN1CCN(c2cc(Cl)ccc2C)CC1 do in these assays?
ADAM17 inh: 12.0; KLK7 zymogen act: inactive; ADAM10 inh: 24.2; V-ATPase pH: inactive; ADAM10 confirm: inactive; ADAM17 counter: inactive

How did CC1(C)CC(=O)c2cc(OCC(=O)N3CCN(c4ccccc4F)CC3)ccc2O1 do in these assays?
ADAM17 inh: inactive; KLK7 zymogen act: inactive; ADAM10 inh: inactive; V-ATPase pH: inactive

How did Cc1ccc(S(=O)(=O)c2ccc(NC(=O)c3c(F)cccc3F)cc2)cc1 do in these assays?
ADAM17 inh: inactive; KLK7 zymogen act: inactive; ADAM10 inh: 23.9; V-ATPase pH: inactive; ADAM10 confirm: inactive; ADAM17 counter: inactive

How did COc1ccc(C)cc1S(=O)(=O)Nc1cccc(C)c1 do in these assays?
ADAM17 inh: inactive; KLK7 zymogen act: inactive; ADAM10 inh: inactive; V-ATPase pH: inactive

What do the screens show for `CN(C)S(=O)(=O)c1ccc(NC(=O)Cc2ccc(S(=O)(=O)N3CCOCC3)s2)cc1`?
ADAM17 inh: inactive; KLK7 zymogen act: inactive; ADAM10 inh: inactive; V-ATPase pH: inactive

What do the screens show for `OC(c1ccccc1)(c1nc(/C=C/c2ccccc2)cs1)C(F)(F)F` (stereo not given)?
ADAM17 inh: inactive; KLK7 zymogen act: inactive; ADAM10 inh: 21.0; ADAM10 confirm: inactive; ADAM17 counter: inactive

Results for CCN(c1ccccc1)S(=O)(=O)c1cc(C(=O)Nc2ccc(F)c(F)c2)ccc1F ?
ADAM17 inh: inactive; KLK7 zymogen act: inactive; ADAM10 inh: 25.7; V-ATPase pH: inactive; ADAM10 confirm: inactive; ADAM17 counter: inactive

What do the screens show for `C[C@@H](c1ccccc1)N1C[C@@H](COCc2ccccc2)Oc2cc(N3CCC[C@H]3C(N)=O)ccc2S1(=O)=O`?
ADAM17 inh: inactive; KLK7 zymogen act: inactive; ADAM10 inh: 21.8; ADAM10 confirm: inactive; ADAM17 counter: inactive

Results for Cc1cccc(Nc2nc(N)c([N+](=O)[O-])c(N3CCN(C)CC3)n2)c1 ?
ADAM17 inh: inactive; KLK7 zymogen act: inactive; ADAM10 inh: inactive; V-ATPase pH: inactive

How did O=[N+]([O-])c1cc(S(=O)(=O)Nc2cccc(C(F)(F)F)c2)ccc1-n1nnc2ccccc21 do in these assays?
ADAM17 inh: inactive; KLK7 zymogen act: inactive; ADAM10 inh: 22.8; V-ATPase pH: inactive; ADAM10 confirm: inactive; ADAM17 counter: inactive

How did COc1ccc(S(=O)(=O)NCc2ccccn2)cc1Br do in these assays?
ADAM17 inh: inactive; KLK7 zymogen act: inactive; ADAM10 inh: 22.7; V-ATPase pH: inactive; ADAM10 confirm: inactive; ADAM17 counter: inactive

What do the screens show for `COCCn1c(SCC(=O)N2CCCC2)nc2c(c1=O)SCC2`?
ADAM17 inh: inactive; KLK7 zymogen act: inactive; ADAM10 inh: 21.0; V-ATPase pH: inactive; ADAM10 confirm: inactive; ADAM17 counter: inactive
